From the supplement of paper PMC10849652
Of roughly 8,800 targets only a part is listed; those with a hit were picked by preference. About 0.5% of all pairs of compound and target were hits.

Assays:
Assay in all cases: log2 fold change, soluble protein after heating vs DMSO (PISA); higher = thermal stabilisation; K562 lysate, 10 uM; active = over 0.2 and 3.5 SD of the protein, either way, in both replicates (recomputed)
erlotinib = compound: C#Cc1cccc(Nc2ncnc3cc(OCCOC)c(OCCOC)cc23)c1 [erlotinib]
Procedure, shortened: (§1)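 Values give the log-two fold change in thermal stability against solvent controls, from duplicates. Crude K562 extract at 1 mg/mL protein, made by dounce homogenisation in PBS pH 7.4 with 1 mM MgCl2, was treated with 10 μM compound for 30 min. After 3 min heating across 48°C-58°C, aliquots were pooled, adjusted to 0.5% NP-40 at 4°C and centrifuged at 21,000xg for 90 min. The supernatant was measured by TMTpro 16plex LC-MS/MS with channel sums equalised.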

[1] = compound: C/C(=N\NC(=O)C1=CC(=CC=C1)S(=O)(=O)N2CCOCC2)/C3=C(C=CC(=C3)Cl)O
Procedure, shortened: as §1

[2] = compound: C1=CC(=CC=C1C2=NC3=C(N2)C=C(C=C3)C(=O)N)OC4=CC=C(C=C4)Cl
Procedure, shortened: as §1

[3] = compound: C1=CC2=C(C=CC(=C2)/C=C\3/C(=O)NC(=NCC4=CC=CS4)S3)N=C1
Procedure, shortened: as §1

[4] = compound: C1=CC2=NC=CN=C2C=C1/C=C/3\C(=O)NC(=O)S3
Procedure, shortened: as §1

[5] = compound: C1=CC=C(C=C1)C2=NC(=C(N2)C3=CC=NC=C3)C4=CC(=C(C=C4)Cl)O
Procedure, shortened: as §1

[6] = compound: C1=CC=C2C(=C1)C3=NNC4=CC=CC(=C43)C2=O
Procedure, shortened: as §1

[7] = compound: C1CCN(C1)C(=O)NC2=CC=CC(=C2)NC3=NC=C(C(=N3)NCCC4=CN=CN4)Br
Procedure, shortened: as §1

[8] = compound: C1CN(CCC1(CC2=CC=C(C=C2)Cl)N)C3=NC=NC4=C3C=CN4
Procedure, shortened: as §1

IRAK-1-4 Inhibitor I = compound: C1COCCN1CCN2C3=CC=CC=C3N=C2NC(=O)C4=CC(=CC=C4)[N+](=O)[O-] [IRAK-1-4 Inhibitor I]
Procedure, shortened: as §1

ibrutinib = compound: C=CC(=O)N1CCC[C@@H](n2nc(-c3ccc(Oc4ccccc4)cc3)c3c(N)ncnc32)C1 [ibrutinib]
Procedure, shortened: as §1

[9] = compound: CC(=O)c1cnc2ccc(-c3cc(Cl)c(O)c(Cl)c3)nc2c1N[C@H]1CC[C@H](CN(C)C)CC1
Procedure, shortened: as §1

ralimetinib = compound: CC(C)(C)Cn1c(N)nc2ccc(-c3[nH]c(C(C)(C)C)nc3-c3ccc(F)cc3)nc21 [ralimetinib]
Procedure, shortened: as §1

[10] = compound: CC(C)(O)CC(=O)NCCn1ccc2ncnc(Nc3ccc(Oc4cccc(C(F)(F)F)c4)c(Cl)c3)c21
Procedure, shortened: as §1

[11] = compound: CC(C)C1=C2N=C(C=C(N2N=C1)NCC3=CC=CC=C3)NCCCCCCN
Procedure, shortened: as §1

[12] = compound: CC1=C(C(CC(=O)N1)C2=CC=C(C=C2)C(F)(F)F)C(=O)NC3=C(C=C4C(=C3)C=NN4)F
Procedure, shortened: as §1

[13] = compound: CC1=C(C2=C(C=C1)C(=O)C3=CC=CC=C3N2CCCN)C
Procedure, shortened: as §1

[14] = compound: CC1=C(C=C(C=C1)NC(=O)C2=CC(=CC=C2)C(C)(C)C#N)NC3=CC4=C(C=C3)N=CN(C4=O)C
Procedure, shortened: as §1

[15] = compound: CC1=C(C=C(C=C1)NC(=O)C2=CC(=CC=C2)N(C)C)NC(=O)C3=CC=C(C=C3)O
Procedure, shortened: as §1

[16] = compound: CC1=CC=C(C=C1)SC2=C3C=C(SC3=CN=C2)C(=O)N
Procedure, shortened: as §1

Measured: log2 fold change

HERC2 (UniProt O95714)
inactive: erlotinib 0.014 | [1] 0.174 | [2] 0.115 | [3] 0.007 | [4] 0.01 | [5] 0.042 | [6] -0.061 | [7] -0.016 | [8] -0.001 | IRAK-1-4 Inhibitor I -0.033 | ibrutinib 0.001 | [9] 0.053 | ralimetinib 0.002 | [10] 0.02 | [11] 0.082 | [12] 0.028 | [13] -0.063 | [14] 0.021 | [15] 0.041 | [16] 0.015

HSD17B10 (UniProt Q99714)
Sequence of UniProt Q99714 (Q99714 whole entry, looked up): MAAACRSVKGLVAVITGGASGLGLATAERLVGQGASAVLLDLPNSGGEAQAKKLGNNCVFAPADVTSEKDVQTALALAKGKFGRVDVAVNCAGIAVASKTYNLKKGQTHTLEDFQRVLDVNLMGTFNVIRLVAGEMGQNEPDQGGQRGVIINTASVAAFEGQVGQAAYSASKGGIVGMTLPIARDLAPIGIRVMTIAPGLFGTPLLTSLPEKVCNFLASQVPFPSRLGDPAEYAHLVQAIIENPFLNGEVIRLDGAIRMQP
inactive: erlotinib 0.018 | [1] -0.044 | [2] 0.035 | [3] -0.023 | [4] 0.01 | [5] 0.016 | [6] -0.054 | [7] -0.03 | [8] 0.054 | IRAK-1-4 Inhibitor I 0.012 | ibrutinib -0.012 | [9] -0.018 | ralimetinib 0.004 | [10] -0.003 | [11] 0 | [12] -0.026 | [13] -0.031 | [14] -0.018 | [15] -0.007 | [16] -0.025

GNE isoform 2 (UniProt Q9Y223)
Sequence of UniProt Q9Y223 (Q9Y223 whole entry, looked up): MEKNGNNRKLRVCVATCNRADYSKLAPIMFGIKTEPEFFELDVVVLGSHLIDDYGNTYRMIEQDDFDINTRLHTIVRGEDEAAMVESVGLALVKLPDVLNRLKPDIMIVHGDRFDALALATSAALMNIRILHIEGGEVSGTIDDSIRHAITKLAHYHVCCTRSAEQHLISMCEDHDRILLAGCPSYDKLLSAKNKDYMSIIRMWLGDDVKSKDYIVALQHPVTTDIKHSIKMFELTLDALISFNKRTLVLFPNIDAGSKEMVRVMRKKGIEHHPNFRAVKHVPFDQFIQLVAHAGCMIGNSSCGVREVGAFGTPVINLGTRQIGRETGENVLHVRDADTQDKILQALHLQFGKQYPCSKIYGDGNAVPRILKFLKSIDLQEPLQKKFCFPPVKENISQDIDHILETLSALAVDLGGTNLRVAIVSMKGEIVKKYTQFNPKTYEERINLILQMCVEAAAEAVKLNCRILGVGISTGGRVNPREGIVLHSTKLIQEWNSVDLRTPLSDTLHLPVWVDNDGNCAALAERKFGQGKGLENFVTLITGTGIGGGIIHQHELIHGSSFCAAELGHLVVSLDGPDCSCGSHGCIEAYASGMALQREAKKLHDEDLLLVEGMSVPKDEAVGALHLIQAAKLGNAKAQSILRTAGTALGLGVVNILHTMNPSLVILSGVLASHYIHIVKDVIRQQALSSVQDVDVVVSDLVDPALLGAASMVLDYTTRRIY
inactive: erlotinib 0.035 | [1] -0.067 | [2] -0.042 | [3] -0.032 | [4] 0.011 | [5] 0.064 | [6] -0.031 | [7] -0.024 | [8] 0.023 | IRAK-1-4 Inhibitor I -0.042 | ibrutinib -0.036 | [9] 0.009 | ralimetinib 0.033 | [10] -0.036 | [11] -0.007 | [12] -0.011 | [13] -0.036 | [14] -0.001 | [15] 0.069 | [16] 0.009

ISCA1 isoform 2 (UniProt Q9BUE6)
Sequence of UniProt Q9BUE6 (Q9BUE6 whole entry, looked up): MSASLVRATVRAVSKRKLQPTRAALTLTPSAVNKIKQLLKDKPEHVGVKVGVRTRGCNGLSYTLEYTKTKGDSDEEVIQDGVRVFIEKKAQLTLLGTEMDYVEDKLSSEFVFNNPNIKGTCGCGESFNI
inactive: erlotinib -0.025 | [1] -0.036 | [2] 0.021 | [3] -0.007 | [4] -0.04 | [5] -0.033 | [6] -0.013 | [7] 0.003 | [8] -0.031 | IRAK-1-4 Inhibitor I 0.031 | ibrutinib 0.049 | [9] -0.001 | ralimetinib 0.04 | [10] -0.028 | [11] -0.069 | [12] -0.276 | [13] -0.006 | [14] 0.031 | [15] -0.029 | [16] -0.016

IFNGR1 (UniProt P15260)
inactive: erlotinib 0.06 | [1] -0.064 | [2] 0.07 | [3] -0.134 | [4] -0.127 | [5] -0.021 | [6] -0.264 | [7] -0.075 | [8] 0.073 | IRAK-1-4 Inhibitor I 0.107 | ibrutinib -0.033 | [9] -0.12 | ralimetinib -0.018 | [10] -0.256 | [11] -0.014 | [12] 0.162 | [13] -0.077 | [14] 0.017 | [15] 0.073 | [16] -0.213

H4C1 (UniProt P62805)
inactive: erlotinib 0.065 | [1] 0.499 | [2] -0.023 | [3] -0.042 | [4] -0.024 | [5] 0.252 | [6] -0.008 | [7] 0.067 | [8] -0.052 | IRAK-1-4 Inhibitor I -0.067 | ibrutinib 0.055 | [9] -0.008 | ralimetinib -0.078 | [10] -0.037 | [11] -0.046 | [12] 0.075 | [13] -0.082 | [14] 0.011 | [15] -0.022 | [16] 0.008

GRK2 (UniProt P25098)
Sequence of UniProt P25098 (P25098 whole entry, looked up): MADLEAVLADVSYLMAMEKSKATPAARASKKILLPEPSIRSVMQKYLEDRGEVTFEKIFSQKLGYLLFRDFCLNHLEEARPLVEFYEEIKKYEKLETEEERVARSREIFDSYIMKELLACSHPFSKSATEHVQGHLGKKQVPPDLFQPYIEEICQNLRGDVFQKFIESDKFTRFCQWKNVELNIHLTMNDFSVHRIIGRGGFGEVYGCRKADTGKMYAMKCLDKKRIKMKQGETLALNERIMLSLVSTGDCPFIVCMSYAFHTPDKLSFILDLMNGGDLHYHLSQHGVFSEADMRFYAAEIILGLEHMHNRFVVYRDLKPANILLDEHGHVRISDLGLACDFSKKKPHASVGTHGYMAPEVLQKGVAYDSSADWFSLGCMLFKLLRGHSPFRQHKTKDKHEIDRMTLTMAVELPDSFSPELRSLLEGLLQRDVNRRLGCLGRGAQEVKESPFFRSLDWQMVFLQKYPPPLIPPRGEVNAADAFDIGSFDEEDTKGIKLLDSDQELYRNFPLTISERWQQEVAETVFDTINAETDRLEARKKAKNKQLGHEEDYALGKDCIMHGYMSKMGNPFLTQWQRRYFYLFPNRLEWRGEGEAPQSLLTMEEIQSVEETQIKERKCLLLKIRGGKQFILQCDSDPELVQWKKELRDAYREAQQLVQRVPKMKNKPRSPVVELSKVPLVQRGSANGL
inactive: erlotinib 0.023 | [1] 0.028 | [2] 0.015 | [3] 0.115 | [4] -0.005 | [5] -0.025 | [6] -0.098 | [7] -0.026 | IRAK-1-4 Inhibitor I -0.002 | ibrutinib 0.002 | [9] 0.011 | ralimetinib 0.006 | [10] 0.036 | [11] 0 | [12] 0.151 | [13] 0.014 | [14] -0.048 | [15] 0.007 | [16] -0.031
active: [8] 0.536

GOLGA6B (UniProt A6NDN3)
Sequence of UniProt A6NDN3 (A6NDN3 whole entry, looked up): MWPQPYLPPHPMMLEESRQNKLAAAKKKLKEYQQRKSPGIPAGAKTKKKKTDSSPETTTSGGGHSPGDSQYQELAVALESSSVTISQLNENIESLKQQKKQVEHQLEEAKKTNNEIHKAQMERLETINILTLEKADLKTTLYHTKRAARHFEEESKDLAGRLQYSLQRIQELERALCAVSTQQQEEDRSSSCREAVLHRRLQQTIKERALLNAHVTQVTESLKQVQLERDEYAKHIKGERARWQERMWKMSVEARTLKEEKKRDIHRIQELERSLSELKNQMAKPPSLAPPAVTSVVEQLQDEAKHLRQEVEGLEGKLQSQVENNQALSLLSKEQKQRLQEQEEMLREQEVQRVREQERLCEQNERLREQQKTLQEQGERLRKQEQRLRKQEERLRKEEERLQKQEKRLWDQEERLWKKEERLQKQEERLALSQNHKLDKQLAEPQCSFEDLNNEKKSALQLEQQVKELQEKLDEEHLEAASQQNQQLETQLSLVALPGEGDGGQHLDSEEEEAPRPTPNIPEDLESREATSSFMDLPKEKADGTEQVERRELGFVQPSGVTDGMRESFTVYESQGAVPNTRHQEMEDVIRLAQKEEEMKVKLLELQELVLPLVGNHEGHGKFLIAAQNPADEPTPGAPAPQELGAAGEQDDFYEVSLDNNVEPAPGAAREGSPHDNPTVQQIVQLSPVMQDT
inactive: erlotinib 0.092 | [1] -0.061 | [2] -0.082 | [3] 0.033 | [4] 0.08 | [5] -0.013 | [6] -0.054 | [7] 0.011 | [8] 0.032 | IRAK-1-4 Inhibitor I -0.022 | ibrutinib -0.034 | [9] 0.003 | ralimetinib -0.047 | [10] -0.187 | [11] -0.057 | [12] -0.127 | [13] -0.114 | [14] 0.045 | [15] 0.066 | [16] 0

ISY1 isoform 1 (UniProt Q9ULR0)
Sequence of UniProt Q9ULR0 (Q9ULR0 whole entry, looked up): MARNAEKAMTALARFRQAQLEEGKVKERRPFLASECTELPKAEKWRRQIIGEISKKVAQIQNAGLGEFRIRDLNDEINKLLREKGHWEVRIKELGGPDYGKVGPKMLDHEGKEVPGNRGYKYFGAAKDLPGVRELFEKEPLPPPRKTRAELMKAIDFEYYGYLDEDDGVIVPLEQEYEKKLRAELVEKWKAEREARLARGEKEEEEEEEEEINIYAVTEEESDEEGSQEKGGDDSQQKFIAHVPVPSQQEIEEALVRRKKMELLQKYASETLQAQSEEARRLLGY
inactive: erlotinib 0.022 | [1] 0.07 | [2] 0.02 | [3] 0.06 | [4] 0.018 | [5] 0.004 | [6] -0.004 | [7] 0.031 | [8] 0.068 | IRAK-1-4 Inhibitor I 0.014 | ibrutinib 0.019 | [9] 0.028 | ralimetinib 0.007 | [10] -0.029 | [11] -0.056 | [12] -0.019 | [13] -0.157 | [14] -0.006 | [15] -0.02 | [16] -0.04

HEATR3 (UniProt Q7Z4Q2)
inactive: erlotinib 0.002 | [1] 0.029 | [2] -0.064 | [3] -0.015 | [4] 0.02 | [5] -0.022 | [6] -0.052 | [7] -0.002 | [8] 0.006 | IRAK-1-4 Inhibitor I -0.001 | ibrutinib 0.026 | [9] -0.008 | ralimetinib 0.037 | [10] -0.048 | [11] -0.01 | [12] -0.001 | [13] -0.015 | [14] 0.004 | [15] -0.027 | [16] 0.023

INTS3 (UniProt Q68E01)
inactive: erlotinib 0.015 | [1] 0.035 | [2] 0.021 | [3] -0.002 | [4] -0.008 | [5] -0.043 | [6] -0.005 | [7] 0.026 | [8] -0.083 | IRAK-1-4 Inhibitor I 0.016 | ibrutinib 0.044 | [9] 0.024 | ralimetinib 0.019 | [10] -0.032 | [11] 0.032 | [12] -0.035 | [13] 0.004 | [14] 0.009 | [15] 0.025 | [16] -0.032

HNRNPH2 (UniProt P55795)
Sequence of UniProt P55795 (P55795 whole entry, looked up): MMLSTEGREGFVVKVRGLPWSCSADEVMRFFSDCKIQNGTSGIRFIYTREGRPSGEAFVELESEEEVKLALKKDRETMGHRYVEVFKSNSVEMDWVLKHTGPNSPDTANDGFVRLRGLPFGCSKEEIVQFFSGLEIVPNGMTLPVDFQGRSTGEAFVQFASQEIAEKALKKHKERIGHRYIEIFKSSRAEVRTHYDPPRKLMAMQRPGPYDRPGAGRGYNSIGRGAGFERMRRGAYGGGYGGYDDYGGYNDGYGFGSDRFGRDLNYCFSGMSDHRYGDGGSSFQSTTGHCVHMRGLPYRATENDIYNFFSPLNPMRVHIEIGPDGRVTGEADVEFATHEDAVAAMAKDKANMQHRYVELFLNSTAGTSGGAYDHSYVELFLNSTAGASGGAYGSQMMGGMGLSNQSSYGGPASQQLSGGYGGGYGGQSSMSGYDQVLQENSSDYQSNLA
inactive: erlotinib -0.035 | [1] 0.112 | [2] 0.028 | [3] -0.047 | [4] 0.02 | [5] 0.038 | [6] -0.015 | [7] 0.01 | [8] -0.013 | IRAK-1-4 Inhibitor I 0 | ibrutinib 0.017 | [9] 0 | ralimetinib -0.03 | [10] -0.023 | [11] -0.01 | [12] 0.056 | [13] 0.024 | [14] 0.081 | [15] 0.053 | [16] 0.029

KHK isoform 2 (UniProt P50053)
inactive: erlotinib -0.07 | [1] 0.024 | [2] 0.072 | [3] -0.005 | [4] 0.044 | [5] 0.069 | [6] 0.044 | [7] 0.032 | [8] -0.018 | IRAK-1-4 Inhibitor I 0.084 | ibrutinib 0.023 | [9] 0.039 | ralimetinib 0.001 | [10] -0.032 | [11] -0.033 | [12] 0.013 | [13] -0.025 | [14] 0.185 | [15] -0.033 | [16] -0.04

HNRNPD isoform 2 (UniProt Q14103)
Sequence of UniProt Q14103 (Q14103 whole entry, looked up): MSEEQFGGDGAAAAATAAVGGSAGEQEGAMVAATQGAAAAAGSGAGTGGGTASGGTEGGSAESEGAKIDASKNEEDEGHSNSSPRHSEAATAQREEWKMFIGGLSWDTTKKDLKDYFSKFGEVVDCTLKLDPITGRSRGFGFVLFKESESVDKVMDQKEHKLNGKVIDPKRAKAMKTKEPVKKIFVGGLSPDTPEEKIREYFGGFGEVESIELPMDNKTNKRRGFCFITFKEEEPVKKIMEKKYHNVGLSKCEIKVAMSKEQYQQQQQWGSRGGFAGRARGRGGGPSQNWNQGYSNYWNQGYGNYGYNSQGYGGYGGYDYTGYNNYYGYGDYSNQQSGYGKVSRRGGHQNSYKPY
inactive: erlotinib -0.001 | [1] -0.014 | [2] -0.022 | [3] -0.027 | [4] 0.049 | [5] 0.014 | [6] -0.023 | [7] 0.012 | [8] -0.009 | IRAK-1-4 Inhibitor I 0.018 | ibrutinib 0 | [9] -0.142 | ralimetinib -0.039 | [10] -0.01 | [11] 0.016 | [12] -0.046 | [13] 0.001 | [14] 0.034 | [15] -0.014 | [16] -0.011

IRAK1 (UniProt P51617)
Sequence of UniProt P51617 (P51617 whole entry, looked up): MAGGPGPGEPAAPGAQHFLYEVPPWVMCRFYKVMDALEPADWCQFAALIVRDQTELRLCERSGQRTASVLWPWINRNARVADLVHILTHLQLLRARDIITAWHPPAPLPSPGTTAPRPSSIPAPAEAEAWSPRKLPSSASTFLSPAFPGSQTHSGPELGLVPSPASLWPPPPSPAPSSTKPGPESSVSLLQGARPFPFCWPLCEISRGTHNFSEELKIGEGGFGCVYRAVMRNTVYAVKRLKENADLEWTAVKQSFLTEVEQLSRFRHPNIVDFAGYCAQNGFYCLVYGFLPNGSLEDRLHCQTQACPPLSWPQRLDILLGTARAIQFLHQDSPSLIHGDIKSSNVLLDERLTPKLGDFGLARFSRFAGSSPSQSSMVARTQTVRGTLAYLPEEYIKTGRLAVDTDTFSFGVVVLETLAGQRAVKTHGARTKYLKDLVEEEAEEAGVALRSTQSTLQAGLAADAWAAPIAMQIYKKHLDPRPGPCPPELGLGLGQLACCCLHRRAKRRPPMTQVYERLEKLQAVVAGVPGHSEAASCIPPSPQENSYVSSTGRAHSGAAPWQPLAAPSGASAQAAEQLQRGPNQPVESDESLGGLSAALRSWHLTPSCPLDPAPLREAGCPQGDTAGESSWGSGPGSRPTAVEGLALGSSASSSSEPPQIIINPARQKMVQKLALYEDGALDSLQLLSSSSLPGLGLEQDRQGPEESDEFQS
inactive: erlotinib 0.038 | [1] -0.054 | [2] -0.108 | [3] -0.015 | [4] 0.028 | [5] 0.039 | [6] 0.117 | [7] 0.023 | [8] -0.096 | IRAK-1-4 Inhibitor I 0.023 | ibrutinib 0.032 | [9] 0.195 | ralimetinib -0.024 | [10] -0.031 | [11] -0.018 | [12] -0.013 | [13] -0.028 | [14] -0.086 | [15] 0.062 | [16] 0

GTF2H1 (UniProt P32780)
Sequence of UniProt P32780 (P32780 whole entry, looked up): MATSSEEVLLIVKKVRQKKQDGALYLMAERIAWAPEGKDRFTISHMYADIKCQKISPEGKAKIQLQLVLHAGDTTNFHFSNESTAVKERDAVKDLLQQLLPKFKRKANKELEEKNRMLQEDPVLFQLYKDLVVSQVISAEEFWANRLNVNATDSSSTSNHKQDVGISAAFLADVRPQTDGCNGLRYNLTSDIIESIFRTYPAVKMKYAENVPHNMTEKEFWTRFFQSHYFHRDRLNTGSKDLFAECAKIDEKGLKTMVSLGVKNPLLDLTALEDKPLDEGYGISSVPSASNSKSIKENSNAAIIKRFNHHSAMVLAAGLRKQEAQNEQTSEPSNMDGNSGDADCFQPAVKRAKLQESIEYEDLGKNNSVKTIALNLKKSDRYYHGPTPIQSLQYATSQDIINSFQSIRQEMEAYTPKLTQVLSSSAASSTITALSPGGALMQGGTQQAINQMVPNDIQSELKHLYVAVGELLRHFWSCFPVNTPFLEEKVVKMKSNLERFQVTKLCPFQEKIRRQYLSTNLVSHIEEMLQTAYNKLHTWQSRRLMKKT
inactive: erlotinib 0.044 | [1] 0.008 | [2] 0.012 | [3] -0.032 | [4] -0.011 | [5] 0.003 | [6] -0.013 | [7] 0.029 | [8] -0.005 | IRAK-1-4 Inhibitor I -0.019 | ibrutinib 0.023 | [9] 0.023 | ralimetinib 0.026 | [10] 0.003 | [11] -0.005 | [12] 0.036 | [13] -0.022 | [14] 0.001 | [15] 0.054 | [16] 0.015
